Source: PubChem BioAssay
Several values for one entry are separate records, joined by “and”; a condition that tells them apart may be missing. Identical values can stand only once. Some compounds were tested as several samples or in several runs, with calls that do not always agree. Activity calls are given as the source filed them.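 How the source made its calls, unless noted: active means inhibition at or above 50% relative to wild type and mutant plate controls; inactive means inhibition below 50%.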

Key:
[1] = inhibitors of TNFa-induced NFkB p65 translocation, primary screen, imaging, HUVEC, MLSMR starter and 10KST1 sets (AID 438;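 active means inhibition above 20% together with a positive visual image hit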;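 further: compound added about 3h40 before a 20 min TNFalpha stimulation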;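 on inhibition: signal is the nuclear over cytoplasmic p65 intensity ratio per well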); conditions: HUVEC TNFa-induced p65 nuclear translocation; cell count: measured here: nuclei count (cytotoxicity indicator), at 2.08 µM; inhibition: at 2 µM, stronger effect = higher value, 0% TNFa-plus-vehicle, 100% no-TNFa wells
[2] = inhibitors of mutant huntingtin aggregation, primary screen, imaging, exon1htt(103Q)mCFP cells, high-content imaging (AID 483;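 active means visual image review flags a hit and inhibition of aggregation exceeds 20%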;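 further: compound exposure lasted 3 days before fixation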;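 on nuclei count: percent of the per-plate median nuclei count of sample wells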); conditions: exon1htt(103Q)mCFP cell line, aggregate imaging, at 2 µM; inhibition of aggregation: stronger effect = higher value; nuclei count: measured here: cell count, toxicity
[3] = inhibitors of E-selectin induction by TNFa, primary screen, imaging, HUVEC, immunofluorescence, MLSMR starter and 10KST1 sets (AID 487;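 active means visually confirmed hit in the image check and inhibition above 20%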;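 on inhibition: signal is fraction of cell area covered by stained E-selectin grains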;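 on nuclei count: 100% = median nuclei count of all wells on the same plate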); conditions: HUVEC TNFalpha-induced E-selectin immunofluorescence imaging, at 2 µM; inhibition: stronger effect = higher value; nuclei count: measured here: cell number, toxicity
[4] = DUSP6 inhibitors restoring Erk phosphorylation by chemical complementation, primary imaging in DUSP6-transfected HeLa (AID 609;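 active means compounds giving at least 50% inhibition in the cell-based MKP-3 phosphatase rescue imaging test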;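 on inhibition: phospho-Erk level distribution per well compared with pooled transfected vehicle control wells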); conditions: HeLa MKP-3 transfected, phospho-Erk imaging KS statistic, at 10 µM, cells stimulated with TPA for 15 min
[5] = biological target: Dual specificity protein phosphatase 6 (Homo sapiens) (UniProt Q16828); test: as above; conditions: HeLa MKP-3 transfected, phospho-Erk imaging KS statistic; at 10 µM; stronger effect = higher value; cells stimulated with TPA for 15 min
Dual specificity protein phosphatase 6 (Homo sapiens), sequence (Q16828 whole entry, looked up): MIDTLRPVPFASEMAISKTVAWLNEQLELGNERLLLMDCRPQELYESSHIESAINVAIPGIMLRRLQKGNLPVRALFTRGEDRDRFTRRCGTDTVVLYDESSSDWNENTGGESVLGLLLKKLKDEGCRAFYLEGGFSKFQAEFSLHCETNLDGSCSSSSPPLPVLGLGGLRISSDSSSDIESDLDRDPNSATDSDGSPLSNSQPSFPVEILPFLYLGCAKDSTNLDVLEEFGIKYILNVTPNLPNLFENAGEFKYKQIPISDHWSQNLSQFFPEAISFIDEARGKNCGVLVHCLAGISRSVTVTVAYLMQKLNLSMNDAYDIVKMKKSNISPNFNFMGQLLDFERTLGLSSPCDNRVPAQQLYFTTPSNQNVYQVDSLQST

[6] = biological target: Voltage-gated potassium channel subunit beta-2 (Rattus norvegicus) (UniProt P62483); test: KvBeta enzyme negative modulators, primary screen, biochemical, NADPH fluorescence (AID 622;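 active means fluorescence slope higher than the sample average by over 3 SD, cut at about -0.22 in these data, passing the limit was not always enough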;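 further: slope of raw intensity against log time taken from 70 to 1610 s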); conditions: recombinant KvBeta, 4-cyanobenzaldehyde reduction, at 10 µM, stronger effect = higher value
Voltage-gated potassium channel subunit beta-2 (Rattus norvegicus), sequence (P62483 whole entry, looked up): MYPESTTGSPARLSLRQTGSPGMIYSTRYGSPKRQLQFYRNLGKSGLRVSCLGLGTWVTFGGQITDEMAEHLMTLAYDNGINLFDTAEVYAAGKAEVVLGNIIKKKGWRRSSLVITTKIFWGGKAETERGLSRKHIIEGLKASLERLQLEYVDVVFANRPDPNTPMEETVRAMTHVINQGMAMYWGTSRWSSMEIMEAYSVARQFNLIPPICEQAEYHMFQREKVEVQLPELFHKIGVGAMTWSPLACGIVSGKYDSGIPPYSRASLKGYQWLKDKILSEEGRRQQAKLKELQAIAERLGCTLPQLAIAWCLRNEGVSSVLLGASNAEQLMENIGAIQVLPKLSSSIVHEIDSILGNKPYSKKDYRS

[7] = biological target: Voltage-gated potassium channel subunit beta-2 (Rattus norvegicus) (UniProt P62483); test: KvBeta positive modulators, primary screen, biochemical, NADPH fluorescence (AID 623;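 active means NADPH fluorescence slope more negative than the mean of all samples by about 3 SD, 99.7% confidence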;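 further: fluorescence intensity change per second fitted from 20 to 320 s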); conditions: Recombinant KvBeta, NADPH fluorescence decrease slope, 10 min; at 10 µM; stronger effect = lower value
[8] = biological target: Alpha-2C adrenergic receptor (Homo sapiens) (UniProt P18825); test: modulators of alpha2C/GIRK thallium flux, primary screen, cell-based, HEK293 alpha2C/GIRK1/2 (AID 624;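 active means fluorescence slope after compound addition differing from the mean of all screened samples at 99.7% confidence, in either direction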;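 further: slope of fluorescence ratio to pre-addition baseline per second over 15 to 24 s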); conditions: thallium flux BTC fluorescence, at 10 µM, actives lie on both sides
Alpha-2C adrenergic receptor (Homo sapiens), sequence (P18825 whole entry, looked up): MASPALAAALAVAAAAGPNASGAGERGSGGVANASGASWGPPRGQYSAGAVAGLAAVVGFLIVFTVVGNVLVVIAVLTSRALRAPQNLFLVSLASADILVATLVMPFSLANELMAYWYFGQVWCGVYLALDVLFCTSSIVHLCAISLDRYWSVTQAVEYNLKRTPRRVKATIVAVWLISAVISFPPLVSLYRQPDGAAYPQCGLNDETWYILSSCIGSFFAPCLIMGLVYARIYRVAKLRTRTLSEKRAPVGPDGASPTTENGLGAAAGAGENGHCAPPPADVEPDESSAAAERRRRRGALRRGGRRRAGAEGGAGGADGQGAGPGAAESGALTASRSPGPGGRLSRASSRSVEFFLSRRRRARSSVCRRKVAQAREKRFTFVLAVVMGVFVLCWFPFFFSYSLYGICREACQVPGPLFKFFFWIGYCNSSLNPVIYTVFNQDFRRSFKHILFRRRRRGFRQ

[9] = inhibitors of larval lipid processing in zebrafish, primary screen, whole organism, PED6 fluorescence, gall bladder and intestine (AID 686;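 active means a full or partial loss of lipid-probe fluorescence in the fish gall bladder, intestine or both, judged by eye; inactive means no fluorescence loss, or compound toxic to the fish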;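 further: larvae 5 to 7 days old with five fish per well; signal comes from phospholipase A2 cleavage of quenched PED6 carried via bile; overnight exposure to compound and PED6 before scoring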); conditions: Zebrafish larvae PED6 lipid processing, fluorescence scoring; screened at 20 µM (by protocol)
[10] = inhibitors of Chlamydomonas gravitaxis, primary screen, whole organism, Chlamydomonas reinhardtii, WT vs cilia-less mutant, absorbance, 96-well (AID 463189); conditions: OD600 absorbance, 2 days, at 10 µM, stronger effect = higher value;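 further: 0% = wild type cc124 cells in DMSO and 100% = ciliumless bld1 mutant cells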
[11] = inhibitors of Sendai virus-induced IRF3 signaling, primary screen, TLR/RLR signaling modifier project, cell-based, Sendai virus stimulus, luciferase, 10K MLSCN set (AID 602276;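 active means inhibition at or above 50% at 10 µM; inactive means inhibition below 50%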;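 further: firefly luciferase from ISG56 promoter only with Renilla not read in this screen; 0% = Sendai virus plus DMSO and 100% = medium plus DMSO without virus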); conditions: HEK293 RL24 IRF3 luciferase reporter, at 10 µM, stronger effect = higher value
[12] = inhibitors of poly I:C-induced TLR3 signaling, primary screen, cell-based, poly I:C stimulus, luciferase, 10K MLSCN set (AID 602277;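 active means inhibition of the reporter signal at or above 50%; inactive means inhibition below 50%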); conditions: HEK293-TLR3 RL24 IRF3 luciferase reporter, at 10 µM, stronger effect = higher value
[13] = measured here: cell density z-score
[14] = measured here: nuclear c-Myc green intensity z-score
[15] = measured here: nuclear pErk red intensity z-score, stronger effect = higher value

Structure (SMILES)	cell count [1]	inhibition [1]	inhibition of aggregation [2]	nuclei count [2]	inhibition [3]	nuclei count [3]	z-score [4, 13]	z-score [4, 14]	z-score [4, 15]	inhibition [5]	fluorescence slope [6]	NADPH fluorescence slope [7]	slope [8]	outcome [9]	inhibition [10]	inhibition [11]	inhibition [12]
CC1CCc2cc(F)cc3c(O)c(C(=O)NCC4CCCO4)c(=O)n1c23 (configuration not stated)	553	2.6% (inactive)	1.2% (inactive)	83.8%	-28.6% (inactive)	134%	-0.0424	-0.796	-0.351	-8.76% (inactive)	-0.395 (inactive)	1.7e-06 (inactive)	0.0054 (inactive)	inactive	11.8% (inactive)	4.8% (inactive)	8.44% (inactive)
OCCN(CCO)c1nc(N2CCCCC2)c2nc(N(CCO)CCO)nc(N3CCCCC3)c2n1	547	-6.1% (inactive)	-4% (inactive)	110%	-59.7% (inactive)	134%	0.412	0.0897	0.61	-0.493% (inactive)	-0.056 (active)	-1.2e-07 (inactive)	0 (inactive)	inactive	1.16% (inactive) and 19.1% (inactive)	10.6% (inactive)	-14.4% (inactive)
CC(C)Cc1nc(N2CCN(C(=O)c3ccco3)CC2)c(C#N)c2c1CCC2	615	2% (inactive)	-13.4% (inactive)	106%	-37.8% (inactive)	116%	0.33	2.04	-0.551	-1.75% (inactive)	-0.498 (inactive)	-7e-05 (inactive)	0.00426 (inactive)	inactive	-2% (inactive)	10.7% (inactive)	12.6% (inactive)
CC(NCCc1ccc(O)cc1)C(O)c1ccc(O)cc1 (configuration not stated)	713	-4.6% (inactive)	-2.5% (inactive)	107%	-109% (inactive)	123%	0.779	0.516	-1.29	1.48% (inactive)	-0.474 (inactive)	-9.7e-05 (inactive)	0.00504 (inactive)	inactive	4.91% (inactive)	7.45% (inactive)	39.2% (inactive)
O=C(NCc1ccco1)c1cnn2c(C(F)(F)F)cc(-c3ccco3)nc12	480	-4.4% (inactive)	-12.5% (inactive)	95.1%	-34.8% (inactive)	118%	-0.634	0.493	-1.31	11.3% (inactive)	-0.421 (inactive)	-6.2e-05 (inactive)	0.00539 (inactive)	inactive	-15.7% (inactive)	16% (inactive)	24.8% (inactive)
COc1ccc(NC(=O)CSC2=C(C#N)C(c3ccco3)C3=C(CCCC3=O)N2)c(OC)c1 (configuration not stated)	429	1.6% (inactive)	-5.2% (inactive)	95.8%	-47.9% (inactive)	104%	-1.49	0.542	0.619	13.4% (inactive)	-0.456 (inactive)	-9.4e-06 (inactive)	0.00706 (inactive)	inactive	26.6% (inactive)	17.5% (inactive)	18.8% (inactive)
CCCN(CCC)C(=O)C(CCC(=O)O)NC(=O)c1ccccc1 (configuration not stated)	589	-1.1% (inactive)	11.8% (inactive)	92.5%	-37.3% (inactive)	118%	-1.75	0.853	-0.876	5.79% (inactive)	-0.461 (inactive)	-3.2e-05 (inactive)	0.00459 (inactive)	inactive	5.36% (inactive) and -10.6% (inactive)	11.3% (inactive)	28% (inactive)
CCN(CC)c1ccc2c(C)c(-c3ccc(N)cc3)c(=O)oc2c1	446	-5% (inactive)	6.3% (inactive)	98.2%	25% (inactive)	149%	0.788	0.208	-0.594	-4.78% (inactive)	-0.133 (active)	0 (inactive)	0.00526 (inactive)	inactive	55.8% (active)	-44% (inactive)	-91% (inactive)
CNCCCC1c2ccccc2C=Cc2ccccc21	583	-3.3% (inactive)	10.3% (inactive)	79.5%	-90.5% (inactive)	120%	0.8	0.418	3.14	-11.9% (inactive)	-0.496 (inactive)	-5.9e-05 (inactive)	0.00425 (inactive)	inactive	7.66% (inactive) and 11.9% (inactive)	18.5% (inactive)	41.3% (inactive)
Nc1ccc2[nH]ncc2c1	684	7.9% (inactive)	-14.5% (inactive)	106%	-64.7% (inactive)	141%	0.816	1.08	-0.122	27.9% (inactive)	-0.496 (inactive)	-6.9e-05 (inactive)	0.00441 (inactive)	inactive	-11% (inactive)	11.4% (inactive)	31.1% (inactive)
Cc1onc(-c2ccccc2)c1C(=O)N[C@@H]1C(=O)N2[C@@H]1SC(C)(C)[C@@H]2C(=O)O	638	-3.4% (inactive)	-5% (inactive)	102%	-91.9% (inactive)	126%	-0.0512	-0.454	0.656	25.1% (inactive)	-0.532 (inactive)	-4.6e-05 (inactive)	0.00473 (inactive)	inactive	-11.8% (inactive)	-2.42% (inactive)	27.7% (inactive)
CCc1ccccc1NC(=O)CSC1=C(C#N)C(c2ccc(O)c(OC)c2)C2=C(CCCC2=O)N1 (configuration not stated)	554	-8.4% (inactive)	-29.5% (inactive)	109%	-146% (inactive)	137%	-0.0849	-0.0258	0.52	13.2% (inactive)	-0.422 (inactive)	-3.5e-05 (inactive)	0.00571 (inactive)	inactive	22.1% (inactive)	18.6% (inactive)	20% (inactive)
CC(=O)OCC(=O)[C@H]1CC[C@H]2[C@@H]3CCC4=CC(=O)CC[C@]4(C)[C@H]3CC[C@]12C	599	-7.8% (inactive)	-27.4% (inactive)	83.1%	-142% (inactive)	132%	-1.17	0.0337	1.04	11.3% (inactive)	-0.472 (inactive)	-1.7e-05 (inactive)	0.00411 (inactive)	inactive	6.25% (inactive)	-2.65% (inactive)	25.6% (inactive)
CC(C)COc1nc2ccccc2nc1C(C#N)C(=O)NC1CCCCC1 (configuration not stated)	342	-6.5% (inactive)	11.7% (inactive)	98.8%	-27.9% (inactive)	133%	0.00555	0.614	0.00363	-5.26% (inactive)	-0.423 (inactive)	-0.00013 (inactive)	0.00573 (inactive)	inactive	9.16% (inactive)	13.4% (inactive)	8.92% (inactive)
CC1=C(C)C(=O)C(CCCCC#CCCCC#CCO)=C(C)C1=O	531	4.4% (inactive)	9.6% (inactive)	95.5%	-112% (inactive)	108%	0.752	-0.729	-1.42	19.2% (inactive)	-0.452 (inactive)	-2.1e-05 (inactive)	0.00343 (inactive)	inactive	-6.32% (inactive) and 57.1% (active)	14.4% (inactive)	32.8% (inactive)
CCCCNc1cc(C(=O)O)cc(S(N)(=O)=O)c1Oc1ccccc1	603	-16.6% (inactive)	-13.4% (inactive)	110%	-136% (inactive)	140%	0.424	0.482	-0.678	15.3% (inactive)	-0.47 (inactive)	-6.3e-05 (inactive)	0.00446 (inactive)	inactive	7.78% (inactive) and -7.14% (inactive)	13.2% (inactive)	38.2% (inactive)
Cn1c(=O)c2c3c(sc2n2c(SCc4ccccc4)nnc12)CCCC3	550	-5.3% (inactive)	1.8% (inactive)	103%	-44% (inactive)	99.3%	-0.0166	-0.0898	-0.287	4.37% (inactive)	-0.371 (inactive)	-1.7e-05 (inactive)	0.00552 (inactive)	inactive	32.4% (inactive)	-3.8% (inactive)	97.9% (active)
CCC(=O)N[C@@H]1CC(C(C)(C)NC(=O)CC)CC=C1C (some centres not stated)	537	-16.4% (inactive)	-10.9% (inactive)	110%	-21.9% (inactive)	137%	-0.93	0.526	-0.616	-6.06% (inactive)	-0.349 (inactive)	-1e-06 (inactive)	0.00698 (inactive)	inactive	6.4% (inactive)	18.2% (inactive)	18.8% (inactive)
C[C@]12CC[C@@H]3c4ccc(O)cc4CC[C@H]3[C@@H]1CC[C@@H]2OC(=O)CCC(=O)O	543	4.6% (inactive)	-1.9% (inactive)	91.7%	-5.8% (inactive)	111%	-0.479	-0.845	2.04	5.79% (inactive)	-0.519 (inactive)	-3.4e-05 (inactive)	0.0043 (inactive)	inactive	-7.26% (inactive)	15.4% (inactive)	24% (inactive)
NS(=O)(=O)c1ccc(C(=O)O)cc1	662	-3.9% (inactive)	7.9% (inactive)	106%	-60.6% (inactive)	124%	1.84	-0.0127	-1.63	31.1% (inactive)	-0.499 (inactive)	3.5e-06 (inactive)	0.00388 (inactive)	inactive	24.6% (inactive)	-11.5% (inactive)	-18% (inactive)
O=C(O)c1ccccc1S	650	-5% (inactive)	6.8% (inactive)	96.1%	-76.8% (inactive)	126%	1.28	1.34	-0.494	21.2% (inactive)	-0.435 (inactive)	-8.2e-05 (inactive)	0.00404 (inactive)	inactive	-11% (inactive)	6.85% (inactive)	19% (inactive)
